Rows were chosen to be rich in hits. Some 6.2% of all compounds tested hit in one or more screens of this group.
KB-3-1 tox: qHTS assay for MDR1-selective chemotherapeutics: Primary screen using the parental adenocarcinoma cell KB-3-1; 400,000 compounds, 1.4% hits; KB-3-1 viability, CellTiter-Glo ATP luminescence, 72 h; Potency, µM (highest dose often 46.1 µM), usual class: cytotoxic; also: % is scaled to controls: 0 for no effect and ±100 for the full control effect; nearly all actives have a fitted effect of over 60% in size
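KB-3-1 parental drug-naive adenocarcinoma cells in DMEM/10% FBS, incubated 72 h at 37 C with pin-transferred compounds across a concentration series. Viability by CellTiter-Glo luminescence; concentration-response curves fitted after normalization.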
KB-V1 MDR tox: qHTS assay for MDR1-selective chemotherapeutics: Primary screen using the drug-selected MDR subline cells KB-V1; KB-V1 MDR cells viability, CellTiter-Glo, 72 h; Potency, µM (top dose mostly 46.1 µM), actives largely listed as cytotoxic; 400,000 compounds, 3.4% hits; also: % is scaled to controls: 0 for no effect and ±100 for the full control effect; nearly all actives have a fitted effect of over 60% in size
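Potencies derive from concentration-effect curves fitted to normalized luminescence (CellTiter-Glo) of KB-V1 cells treated for 72 h at 37 degrees C in phenol-red-free DMEM containing 10% FBS.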
S2 tox: Viability Counterscreen for Primary qHTS for Inhibitors of ATXN expression | S2 cells (HEK-293 line with an ATXN2-luciferase reporter) viability, CellTiter-Fluor protease fluorescence, 24 h | Potency, µM (series often up to 56.7 µM), usual class: cytotoxic | 400,000 compounds, 0.49% hits | AID 651635, 2014; also: nearly all actives have a fitted effect of over 40% in size
HT1080NT lethal: qHTS for induction of synthetic lethality in tumor cells producing 2HG: qHTS for the HT-1080-NT fibrosarcoma cell line; HT-1080-NT fibrosarcoma viability, CellTiter-Glo ATP luminescence, 48 h; Potency, µM (doses to about 46.1 µM), for inactives: at the top dose activity, negative = less viability, hits mostly cytotoxic; 360,000 compounds, 1.6% hits;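 also: NT is the 2HG producing partner of a matched IDH1 knockdown line; 0% = DMSO-treated cells and -100% = media-only wells without cells; nearly all actives have a fitted effect of over 55% in size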
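Compounds were tested in concentration-response format on HT-1080-NT cells for 48 hours at 37 degrees C. Cell viability came from CellTiter-Glo luminescence; curves were classified by r2, response magnitude and activity.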
HT1080 IDH1KD tx: qHTS for induction of synthetic lethality in tumor cells producing 2HG: qHTS for the HT-1080-IDH1KD cell line; 360,000 compounds, 2% hits; Potency, µM (top dose mostly 46.1 µM), without a hit: at the highest dose activity, negative = toxicity, actives largely listed as cytotoxic; AID 686971, 2013; HT-1080 IDH1 knockdown viability, ATP luminescence, 48 h;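 also: 0% = DMSO wells and -100% = cell-free medium wells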
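After a 2 h attachment period, IDH1KD HT-1080 cells took pin-transferred compound for 48 h at 37 °C; ATP-based luminescence after 10 min room-temperature reagent incubation reported viability.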
ATXN2 expr inh: Primary qHTS for Inhibitors of ATXN expression; HEK-293 ATXN2-luciferase reporter, luminescence, 24 h; Potency, µM (highest dose often 57 µM), for the others: top-dose activity change, negative = inhibition, most hits filed as inhibitors; 360,000 compounds, 0.72% hits; AID 1745845, 2022; also: % is scaled to controls: 0 for no effect and ±100 for the full control effect; nearly all actives have a fitted effect of over 55% in size
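ATXN2-luciferase reporter cells (luciferase flanked by upstream and downstream ATXN2 gene portions) were treated 24 h at 37 °C with compounds at up to 57 uM. SteadyGlo luminescence gave expression; GF-AFC fluorescence gave viability.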
* marks the source's active call; other numbers are inactive results; i = inactive; ? = inconclusive; . = not tested or not shown; [ ] = another dose, or the depositor's remark. Calls follow the shape of the dose curve; as a rule, active = well fitted curve in the direction sought with a large enough effect; inconclusive = small, poorly fitted or top-dose-only effect, or another doubt; inactive = no such curve, though single readings can be large; an effect the other way counts as inactive or inconclusive. Potency is read from the fitted curve at half-maximal effect.

SMILES	KB-3-1 tox	KB-V1 MDR tox	S2 tox	HT1080NT lethal	HT1080 IDH1KD tx	ATXN2 expr inh
CCOc1ccccc1N(C(=O)c1snc(C(N)=O)c1N)C(C(=O)NCCC(C)C)c1ccco1 (stereo unspecified)	i	13µM*	i	-11%	0%	-5%
O=C(CCCCCCCCC(=O)N1CCCCC1)N1CCCCC1	?	2.3µM*	i	8%	3%	-21%
COc1cc(=O)n2c(c1C(=O)N(C)Cc1nonc1C)CCN(Cc1cc(C)ccc1C)CC2	.	.	i	.	.	.
CSc1ccc(CN2CCC(C)(Oc3ccc(-n4ccnc4)cc3)C2)cc1 (stereo unspecified)	i	?	i	?	-8%	?
CC1C/C(=C\c2cccnc2)C(=O)/C(=C/c2cccnc2)C1 (stereo unspecified)	?	?	.	?	2.9µM*	?
O=C(Nc1nnc([C@H]2C[C@H](O)[C@@H](CO)O2)s1)NC(c1ccccc1)c1ccccc1	i	i	i	-12%	-5%	-5%
COc1cc(-c2cnc3c(NC=O)cc(-c4cccc(C(F)(F)F)c4)cn23)cc(OC)c1OC	?	23µM*	?	?	?	28µM*
CCCc1cc(C(=O)Cc2ccccn2)c(O)cc1O	i	i	i	1%	0%	.
O=C(COc1ccc(Br)cc1)NCCN1CCCC1	i	i	.	-13%	-3%	37%
CN1CCN(C(=O)CCN2C(=O)/C(=C/c3cccc(Br)c3)SC2=S)CC1	?	i	?	15µM*	?	88%
Cc1ccc(O)c2ncccc12	.	.	?	.	.	16µM*
O=C(NCC1CCCO1)c1cccc2c1C(=O)c1ccc(N3CCC(Cc4ccccc4)CC3)cc1S2(=O)=O (stereo unspecified)	?	23µM*	?	-12%	-19%	?
CCc1ccc(-n2cc(-c3ccc(F)cc3)[n+]3c2SCCC3)cc1	9.2µM*	i	i	?	?	?
CCCCNc1ncnc2c1cnn2-c1ccc(Cl)cc1	1.6µM*	?	?	12µM*	9.2µM*	14%
CCOc1cc(CNc2ccc(N3CCCC3)cc2)cc(Cl)c1OC	?	?	?	?	?	-18%
CCN(C1CCCCC1)S(=O)(=O)c1ccc(S(=O)(=O)N(CC(=O)Nc2ccccc2)C2CC2)cc1	i	6.5µM*	i	-2%	-10%	-6%
O=S(=O)(c1ccccc1)N(Cc1ccccc1)c1ccccn1	?	8.2µM*	i	5%	4%	2%
COc1ccccc1NC(=O)c1cc2c(CO)cnc(C)c2oc1=Nc1cccc(C(N)=O)c1	i	i	14µM*	-2%	2%	.
O=C(Cc1ccc2c(c1)OCCO2)N1CCN(S(=O)(=O)c2ccccc2C(F)(F)F)CC1	i	21µM*	i	13%	4%	1%
CCOc1ccc2nc(NC(=O)c3ccccc3)sc2c1	?	?	?	.	.	3%
O=C(Oc1c(CN2CCOCC2)cc(Cl)c2cccnc12)c1ccccc1	?	?	11µM*	?	10µM*	8.9µM*
Cc1ccc2ccc(C(Nc3ccccc3)c3ccc(F)cc3)c(O)c2n1 (stereo unspecified)	i	?	.	?	?	.
c1ccc(Cc2c(-c3ccccc3)nc3c4ccccc4ccn23)cc1	i	i	i	5%	8%	17%
Cc1ccc(/C=N/NC(=O)c2csc3c2CCCC3)cc1	2.1µM*	?	i	?	?	51%
CC1=C(C(=O)Nc2cccnc2)C(c2ccc(Cl)cc2)n2nc(-c3ccccc3)nc2N1 (stereo unspecified)	i	i	?	.	.	?
SMILES	KB-3-1 tox	KB-V1 MDR tox	S2 tox	HT1080NT lethal	HT1080 IDH1KD tx	ATXN2 expr inh
Cc1cc(-n2c(C)cc(C(=S)N3CCOCC3)c2C)ccc1Br	?	8.2µM*	i	7%	-2%	-16%
O=[N+]([O-])c1ccc2c(c1)C=C/C2=C\c1ccccc1	i	i	.	.	.	.
CCCCc1nn2c(=O)cc(COC(=O)CNC(=O)c3ccccc3C)nc2s1	i	i	i	.	.	13%
Fc1ccc2[nH]c3c(N4CCN(c5ccccc5)CC4)ncnc3c2c1	i	16µM*	?	?	21µM*	?
Cc1cc(C(=O)CCl)c(C)n1-c1cccc(S(=O)(=O)N2CCOCC2)c1	i	16µM*	.	23µM*	?	-18%[11.3 µM]
COc1ccc(Cl)cc1NC(=O)C1COc2ccccc2O1 (stereo unspecified)	i	i	i	3%	5%	8%
CCCCOc1ccc(C(=O)Nc2ccc(N3CCN(C(=O)C(C)C)CC3)cc2)cc1	i	i	i	-5%	-17%	-24%
COc1ccc(NS(=O)(=O)c2ccc(N3CCCCC3)c(N)c2)cc1	21µM*	?	?	-19%	-26%	.
COc1ccc(CCn2c(=O)c3cccnc3n(CC(=O)Nc3ccc(C)cc3C)c2=O)cc1OC	i	i	i	.	.	4%
Brc1cccc[n+]1CCCC[n+]1ccccc1Br	i	i	.	.	.	.
CC(C)NC(=O)C1(C)CCN1CCC(=O)c1ccccc1 (stereo unspecified)	i	i	i	16%	4%	-1%
Cc1cc(C)n2nc(S(=O)(=O)N(C)Cc3ccccc3)nc2n1	i	i	i	6%	4%	-1%
CCC(C)NC(=O)CC(c1ccc(OC)cc1)n1cccc1 (stereo unspecified)	i	i	i	-1%	0%	4%
CCN(CC)CCNC(=O)c1cc(-c2ccc(Br)s2)nc2ccccc12	i	?	.	18µM*	?	.
COc1ccc(OC)c(NC(=O)COCc2cc(-c3ccco3)on2)c1	i	i	.	.	.	.
COCCCn1[nH]c2c3c(ccc2c1=O)C(=O)c1ccccc1C3=O	?	15µM*	i	?	?	-15%
Cc1ccc(S(=O)(=O)Oc2ccc(N3C(=O)C4C5CCC(C5)C4C3=O)cc2)cc1 (stereo unspecified)	i	i	i	-9%	-11%	-8%
